Records with an inconclusive call do not appear. Calls of active or inactive are those of the source. The call rests on the fitted dose curve; in most records, active means well fitted curve in the direction sought with a large enough effect; inconclusive means small, poorly fitted or top-dose-only effect, or another doubt; inactive means no such curve, though single readings can be large; an effect the other way counts as inactive or inconclusive.
Columns and labels:
[1] = qHTS of pediatric cancer cell lines to identify multiple opportunities for drug repurposing: Primary screen for DAOY cells (AID 1347090); further: nearly all actives have a fitted effect of over 55% in size; further: potency means the concentration at half of the fitted maximal effect;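 on activity change, negative = cytotoxic: series mostly up to about 46 µM; plate controls were DMSO for no effect and bortezomib for full effect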
Method in brief: (§1)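 Eight- or eleven-point concentration series, 48 h treatment at 37 degrees C in growth media; readout CellTiter-Glo luminescence. Potency and efficacy were taken from the concentration-response curves.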

[2] = qHTS of pediatric cancer cell lines to identify multiple opportunities for drug repurposing: Primary screen for SJ-GBM2 cells (AID 1347091); further: potency means the concentration at half of the fitted maximal effect;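 on activity change, negative = cytotoxic: plate controls were DMSO neutral control for no effect and bortezomib for full effect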
Method in brief: as §1

[3] = qHTS of pediatric cancer cell lines to identify multiple opportunities for drug repurposing: Primary screen for A673 cells (AID 1347092); further: on the % scale 0 is the no-effect control and ±100 the full control effect; nearly all actives have a fitted effect of over 45% in size
Method in brief: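 Titration-based qHTS on A673 cells: MIPE compounds spanned 11 points (0.78 nM to 46 µM final), NPC compounds 8 points (0.59 nM to 46 µM final). Viability after 48 h was measured by ATP luminescence.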

[4] = qHTS of pediatric cancer cell lines to identify multiple opportunities for drug repurposing: Primary screen for SK-N-MC cells (AID 1347093); further: potency means the concentration at half of the fitted maximal effect;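 on activity change, negative = cytotoxic: series mostly up to about 46 µM; plate controls were DMSO neutral control for no effect and bortezomib for full effect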
Method in brief: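 Metabolically active cells were quantified by ATP-dependent luminescence (CellTiter-Glo, 15 min at room temperature) following 48 h treatment. Cells had been plated at 500-1,000 per well and settled for 5 h beforehand.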

[5] = qHTS of pediatric cancer cell lines to identify multiple opportunities for drug repurposing: Primary screen for NB-EBc1 cells (AID 1347095); further: potency means the concentration at half of the fitted maximal effect;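 on activity change, negative = cytotoxic: plate controls were DMSO neutral control for no effect and bortezomib for full effect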
Method in brief: (§2)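 Readout: CellTiter-Glo luminescence, 48 h treatment. Controls DMSO (neutral) and bortezomib 2.3 µM final (positive). Potency and efficacy taken from primary-screen concentration-response curves.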

[6] = qHTS of pediatric cancer cell lines to identify multiple opportunities for drug repurposing: Primary screen for U-2 OS cells (AID 1347096); further: nearly all actives have a fitted effect of over 50% in size; further: potency means the concentration at half of the fitted maximal effect;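 on activity change, negative = cytotoxic: plate controls were DMSO wells for no effect and bortezomib positive control wells for full effect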
Method in brief: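 Cells (500-1,000/well) in growth media were settled 5 h at 37 degrees C, then given compounds for 48 h. Viability was read as CellTiter-Glo luminescence. Primary runs used MIPE at 11 points (0.78 nM-46 µM) and NPC at 8 points (0.59 nM-46 µM); follow-ups used 11 points.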

[7] = qHTS of pediatric cancer cell lines to identify multiple opportunities for drug repurposing: Primary screen for Saos-2 cells (AID 1347097); further: on the % scale 0 is the no-effect control and ±100 the full control effect; nearly all actives have a fitted effect of over 40% in size
Method in brief: as §2

[8] = qHTS of pediatric cancer cell lines to identify multiple opportunities for drug repurposing: Primary screen for SK-N-SH cells (AID 1347098); further: nearly all actives have a fitted effect of over 65% in size; further: potency means the concentration at half of the fitted maximal effect; on activity change, negative = cytotoxic: on the % scale 0 is the no-effect control and ±100 the full control effect
Method in brief: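 Cells (500-1,000/well) rested 5 h, then received compounds for 48 h; metabolically active cells were measured by CellTiter-Glo luminescence. Final concentrations spanned up to 46 µM (MIPE, 11-point) or 0.59 nM-46 µM (NPC, 8-point) in primary screens, 11-point in follow-ups.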

[9] = qHTS of pediatric cancer cell lines to identify multiple opportunities for drug repurposing: Primary screen for NB1643 cells (AID 1347099);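 further: plate controls were DMSO neutral control for no effect and bortezomib positive control for full effect; nearly all actives have a fitted effect of over 50% in size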
Method in brief: as §2

[10] = qHTS of pediatric cancer cell lines to identify multiple opportunities for drug repurposing: Primary screen for BT-37 cells (AID 1347094); further: potency means the concentration at half of the fitted maximal effect;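 on activity change, negative = cytotoxic: series mostly up to about 57 µM; plate controls were DMSO for no effect and bortezomib for full effect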
Method in brief: as §2

OCC(CO)N[C@H]1C[C@](O)(CO)[C@@H](O)[C@H](O)[C@H]1O
inactive: Potency [1] | Potency [2] | Potency [3] | Potency [4] | Potency [5] | Potency [6] | Potency [7] | Potency [8] | Potency [9]

CCN(CC)CCNC(=O)c1cc(Cl)c(N)cc1OC
inactive: Potency [1] | Potency [2] | Potency [3] | Potency [10] | Potency [5] | Potency [6] | Potency [7] | Potency [8] | Potency [9]

N[C@H]1C(O)O[C@H](CO)[C@@H](O)[C@@H]1O (stereo partly drawn)
inactive: Potency [1] | Potency [2] | Potency [3] | Potency [4] | Potency [5] | Potency [6] | Potency [7] | Potency [8] | Potency [9]

CCN(CC)C(C)CN1c2ccccc2Sc2ccccc21 (stereo not drawn)
inactive: Potency [1] | Potency [2] | Potency [3] | Potency [4] | Potency [5] | Potency [6] | Potency [9]

CC[C@H]1CN2CCc3cc(OC)c(OC)cc3[C@@H]2C[C@@H]1C[C@H]1NCCc2cc(OC)c(OC)cc21
active: Potency [1] 1060 nM | Potency [2] 237 nM | Potency [4] 211 nM | Potency [10] 389 nM | Potency [5] 750 nM | Potency [6] 1330 nM | Potency [8] 433 nM

O=C(O)CC(O)C(=O)O (stereo not drawn)
inactive: Potency [1] | Potency [2] | Potency [3] | Potency [4] | Potency [5] | Potency [6] | Potency [8] | Potency [9]

O=C1NS(=O)(=O)c2ccccc21
inactive: Potency [1] | Potency [2] | Potency [3] | Potency [4] | Potency [5] | Potency [6] | Potency [7] | Potency [8] | Potency [9]

CC(=O)Oc1ccc(C2(c3ccc(OC(C)=O)cc3)C(=O)Nc3ccccc32)cc1
inactive: Potency [1] | Potency [2] | Potency [3] | Potency [5] | Potency [6] | Potency [7] | Potency [8] | Potency [9]

CC1(C)Oc2ccc(C#N)cc2[C@@H](N2CCCC2=O)[C@@H]1O
inactive: Potency [1] | Potency [2] | Potency [3] | Potency [4] | Potency [5] | Potency [6] | Potency [8] | Potency [9]

C=CCn1c(=O)n([C@@H]2O[C@H](CO)[C@@H](O)[C@H]2O)c2nc(N)[nH]c(=O)c21
inactive: Potency [1] | Potency [2] | Potency [3] | Potency [4] | Potency [5] | Potency [6] | Potency [7] | Potency [8] | Potency [9]

CCCCOC(=O)c1ccc(O)cc1
inactive: Potency [1] | Potency [2] | Potency [4] | Potency [10] | Potency [5] | Potency [6] | Potency [8] | Potency [9]

Oc1cn2c(n1)Nc1ccc(Cl)c(Cl)c1C2
inactive: Potency [1] | Potency [2] | Potency [3] | Potency [4] | Potency [5] | Potency [6] | Potency [7] | Potency [8] | Potency [9]

CC(=O)OCC(=O)[C@@]1(O)CC[C@H]2[C@@H]3CCC4=CC(=O)CC[C@]4(C)[C@H]3C(=O)C[C@@]21C
inactive: Potency [1] | Potency [2] | Potency [3] | Potency [10] | Potency [5] | Potency [6] | Potency [8]

Cn1cc[nH]c1=S
inactive: Potency [1] | Potency [2] | Potency [3] | Potency [4] | Potency [5] | Potency [6] | Potency [8] | Potency [9]

N[C@@H](CSCCCO)C(=O)O
inactive: Potency [1] | Potency [2] | Potency [3] | Potency [4] | Potency [5] | Potency [6] | Potency [8] | Potency [9]

C/C(=C(\CCOP(=O)(O)O)SC(=O)c1ccccc1)N(C=O)Cc1cnc(C)nc1N
inactive: activity change, negative = cytotoxic [1] 7.92% [at 4.84 µM] | activity change, negative = cytotoxic [2] 25.6% [at 4.84 µM] | activity change, negative = cytotoxic [3] -0.171% [at 4.84 µM] | activity change, negative = cytotoxic [4] -16.7% [at 4.84 µM] | activity change, negative = cytotoxic [5] 16.5% [at 4.84 µM] | activity change, negative = cytotoxic [6] 14.8% [at 4.84 µM] | activity change, negative = cytotoxic [7] -7.29% [at 4.84 µM] | activity change, negative = cytotoxic [8] -2.92% [at 6 µM] | activity change, negative = cytotoxic [9] 16.8% [at 4.84 µM]

CCOC(CN1CCN(CC(C)C(=O)c2ccccc2)CC1)c1ccccc1 (stereo not drawn)
inactive: Potency [1] | Potency [2] | Potency [3] | Potency [4] | Potency [5] | Potency [6] | Potency [8] | Potency [9]

CCN(CC)C(=O)Nc1ccc(OCC(O)CNC(C)(C)C)c(C(C)=O)c1 (stereo not drawn)
inactive: Potency [1] | Potency [2] | Potency [3] | Potency [4] | Potency [5] | Potency [6] | Potency [7] | Potency [8] | Potency [9]

CC(C)(C)C(=O)C(Oc1ccc(Cl)cc1)n1ccnc1 (stereo not drawn)
inactive: Potency [1] | Potency [2] | Potency [3] | Potency [4] | Potency [5] | Potency [6] | Potency [7] | Potency [9]
active: Potency [8] 24400 nM

CC1=C(/C=C/C(C)=C/C=C/C(C)=C/C(=O)O)C(C)(C)CCC1
inactive: Potency [1] | Potency [2] | Potency [3] | Potency [10] | Potency [5] | Potency [6] | Potency [8] | Potency [9]

O=C1N=C(O)CN1/N=C/c1ccc(-c2ccc([N+](=O)[O-])cc2)o1
inactive: Potency [1] | Potency [2] | Potency [3] | Potency [6] | Potency [7] | Potency [8] | Potency [9]
active: Potency [4] 5310 nM

NC(=O)c1ncn([C@@H]2O[C@H](CO)[C@@H](O)[C@H]2O)n1
inactive: Potency [1] | Potency [2] | Potency [3] | Potency [4] | Potency [6] | Potency [7] | Potency [8] | Potency [9]

O=C(O)c1ccccc1O
inactive: Potency [1] | Potency [2] | Potency [3] | Potency [4] | Potency [5] | Potency [6] | Potency [8] | Potency [9]

CCC(=O)Nc1ccc(O)cc1
inactive: Potency [1] | Potency [2] | Potency [3] | Potency [4] | Potency [5] | Potency [6] | Potency [7] | Potency [8] | Potency [9]

NC(=O)NC(=O)Cc1ccccc1
inactive: Potency [1] | Potency [2] | Potency [3] | Potency [4] | Potency [5] | Potency [6] | Potency [7] | Potency [8] | Potency [9]

CC(C(O)c1ccc(O)cc1)N1CCC(Cc2ccccc2)CC1 (stereo not drawn)
inactive: Potency [1] | Potency [2] | Potency [3] | Potency [4] | Potency [5] | Potency [6] | Potency [7] | Potency [9]

NCCNCCNCCNCCN
inactive: activity change, negative = cytotoxic [2] 0.237% [at 9.22 µM] | activity change, negative = cytotoxic [3] 0.711% [at 9.22 µM] | activity change, negative = cytotoxic [4] -17.1% [at 9.22 µM] | activity change, negative = cytotoxic [10] 7.77% [at 11.5 µM] | activity change, negative = cytotoxic [5] 2.04% [at 9.22 µM] | activity change, negative = cytotoxic [6] -3.22% [at 9.22 µM] | activity change, negative = cytotoxic [7] -19.8% [at 9.22 µM] | activity change, negative = cytotoxic [8] -8.89% [at 11.4 µM] | activity change, negative = cytotoxic [9] 0.713% [at 9.22 µM]

CN(C)CC[C@@H](c1ccc(Cl)cc1)c1ccccn1
inactive: Potency [2] | Potency [3] | Potency [4] | Potency [10] | Potency [5] | Potency [6] | Potency [7] | Potency [8] | Potency [9]

CN1CCOC(c2ccccc2)c2ccccc2C1 (stereo not drawn)
inactive: Potency [2] | Potency [3] | Potency [4] | Potency [10] | Potency [5] | Potency [6] | Potency [7] | Potency [8] | Potency [9]
